100 compounds from PubChem BioAssay AID1345083 (National Center for Advancing Translational Sciences (NCATS), 2018) can be followed below.

The structures appear in SMILES notation. The campaign covered roughly 94,000 compounds. About 6,200 (6.6%) were called active. About 31% were inconclusive and are not listed. Calls follow the shape of the dose curve; as a rule, active = well fitted inhibition curve with a large enough effect; inconclusive = small, poorly fitted or top-dose-only effect; inactive = flat fitted curve, though single readings scatter. What follows is part of a selection rich in actives, with near analogues and random picks from the rest. Entries that show only a call come without a potency.
Potency is read from the fitted curve at half-maximal effect.

The nature of the assay: Cytotoxic Profiling in HEK 293 Cell Line of Diverse Libraries Using Quantitative High-Throughput Screening. Also: nearly all actives have a fitted effect of over 60% in size. The following applies: HEK 293 viability, ATP luminescence (CellTiter-Glo), 48-72 h; series mostly up to 115 µM. The method, boiled down: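 Pintool-delivered compounds were incubated with HEK 293 cells (250 cells/well) at 37 degree Celsius for 48 or 72 hr. ATP-dependent luminescence (CellTiter-Glo) then reported remaining viable cells.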
On to `Cc1ccc(NC(=O)c2nnn3c2COC(c2ccc(F)cc2)C3)c(Br)c1` (stereo not given), for which the Potency result is “inactive”.

For `COc1ccc(CN2CCC[C@H]2c2nc(-c3ccc(N(C)C)nc3)no2)c(O)c1`, the Potency result is “inactive”.

For `O=C1CC2(CCN(C(=O)C3CCN(C(=O)Cc4ccccn4)CC3)CC2)Oc2ccccc2N1`, the Potency result was “inactive”.

In the case of `CC(=O)c1c(C)nn(CC(=O)N2CCC(c3cc(C(C)C)n[nH]3)CC2)c1C`, the Potency result is “inactive”.

For `Cc1cc(C)n(C2CN(c3cc(C4CC(O)C4)nc(C)n3)C2)n1` (stereo not given), the Potency entry is “inactive”.

Regarding `CCC1CN(C(=O)c2ccc(C#CC(C)(C)O)o2)CCN1C(C)C` (stereo not given), the Potency result is “inactive”.

For `CN1CCN(c2nc3c(c(=O)[nH]2)CCN(Cc2cccc4[nH]ccc24)CC3)CC1`, the Potency entry is “inactive”.

In the case of `Cc1ccc(NC(=O)c2cc(C(C)(C)C)nc3c2cnn3C)cc1`, the Potency is 79.4 µM (active).

For `O=C(NCc1nnc2ccccn12)C1NCCc2[nH]cnc21` (stereo not given), the Potency result was “inactive”.

With `CC1(C(=O)N2CCc3ccccc3C2)CCOCC1`, the Potency result is “inactive”.

In the case of `Cc1ccc([S+](=O)([O-])N2CCN(C(=O)c3nc4cccnc4n(C4CCCC4)c3=O)CC2)cc1`, the Potency was 39.8 µM (active).

With `COCCC(=O)N1CCC2(CCC2NC(=O)COC)CC1` (stereo not given), the Potency entry is “inactive”.

Take `O=C(NCCNC(=O)c1ccccc1F)c1ccc(-c2cccc(C(F)(F)F)c2)cc1`: the Potency result was “inactive”.

Turning to `O=C(c1cn[nH]c1-c1ccccc1)N1CCC2(CC1)CC(O)CCO2` (stereo not given), the Potency entry was “inactive”.

For the compound `O=c1n(CCN2CCN([S+](=O)([O-])c3cccs3)CC2)nc2n1CCCC2`, the Potency entry is “inactive”.

`CN1CCCN(C[C@@H]2CN(C(=O)c3ccnn3C)C[C@@H]2CO)CC1`: the Potency result was “inactive”.

For the compound `COCCC(=O)NCC1Cn2cccc2C(=O)N1Cc1ccccc1` (stereo not given), the Potency entry is “inactive”.

Take `O=[S+]([O-])(Nc1cccnc1)c1ccc2c(c1)OCCN(Cc1cscn1)C2`: the Potency result was “inactive”.

Turning to `Cc1cnc(C(=O)N[C@@H]2CCC[C@@H]2C(=O)Nc2ccc3c(c2)OCCO3)cn1`, the Potency entry is “inactive”.

Regarding `Nc1nc(C2CC(NC(=O)CCc3nc4ccc(F)cc4[nH]3)C2)cc(=O)[nH]1` (stereo not given), the Potency entry was “inactive”.

Take `COC(=O)C1=CN(CC(=O)Nc2cccc(OC)c2)S(=O)(=O)N=C1C`: the Potency entry is “inactive”.

For `CC1CCN(C(=O)c2ccccc2OCC2CCCN(Cc3cncs3)C2)CC1` (stereo not given), the Potency entry is “inactive”.

As to `COc1ccc2nc(C[C@@H]3C[C@@H](C(C)C)[C@H](CNC(=O)CC(C)(C)CC(=O)O)C=C3C)[nH]c2c1`, the Potency entry was “inactive”.

As for `CCNC(=O)[C@@H]1C[C@H](n2cc(CN(C)C(=O)OC)nn2)CN1`, the Potency entry was “inactive”.

In the case of `CCn1cc(S(=O)(=O)N2CCc3nn(CC4CC4)c(=O)n3CC2)cn1`, the Potency entry is “inactive”.

Regarding `COCCN1C(=O)CS(=O)C12CCN(C(=O)NC1CCCC1)CC2` (stereo not given), the Potency result was “inactive”.

As to `Cc1ccc2[nH]c(CCCn3cc(-c4nccn4C)nn3)nc2c1C`, the Potency entry is “inactive”.

In the case of `Cc1ccc(CN2CCN(c3nc4ccccc4o3)CC2CCO)cc1` (stereo not given), the Potency is 44.7 µM (active).

In the case of `COc1ccc(C(=O)N[C@@H]2CCC[C@@H]2C(=O)NCc2cccc(OC)c2)cc1`, the Potency result is “inactive”.

As to `Cc1cc2cccc(-c3nc(C4CCOC4)nn3CC(=O)O)c2o1` (stereo not given), the Potency result was “inactive”.

Consider `CN1c2cc(C(=O)Nc3ccccc3)ccc2C(=O)N2CCCCCC21` (stereo not given), for which the Potency was 79.4 µM (active).

`O=C(c1ccc(Cl)cc1)N1CCN(CCn2nc3n(c2=O)CCCC3)CC1`: the Potency entry was “inactive”.

As for `CC(=O)N1Cc2ccccc2CC2(CCCN(Cc3ccncc3)C2)C1` (stereo not given), the Potency entry was “inactive”.

As to `Cc1cc(C[C@@H]2COC[C@@H]2NC(=O)C2CCN(C(=O)N(C)C)CC2)on1`, the Potency result was “inactive”.

Take `O=C(NC1CC1)c1ccc(N2CC3CC(C2)[C@H]2CCCC(=O)N2C3)nc1` (stereo not given in full): the Potency result is “inactive”.

In the case of `CC(=O)N1CCC(N2CCC[C@H]2c2nc(-c3ccc(-c4cncnc4)nc3)no2)CC1`, the Potency result was “inactive”.

As for `C=CCNC(=O)c1cn2c(n1)CN(C(=O)c1ccccc1F)CC2`, the Potency entry is “inactive”.

Regarding `COc1ccc(CN2CCN(c3nc4ccccc4o3)CC2CCO)cc1C` (stereo not given), the Potency is 35.5 µM (active).

With `Cc1nn(-c2ccccc2)c2c1C(C)N(C1CN(C(=O)Nc3ccccc3)C1)C2=O` (stereo not given), the Potency entry is “inactive”.

Consider `NC(=O)CCNC(=O)C1=C[C@@H](NC(=O)Nc2ccccc2Br)[C@@H](O)[C@H](O)C1`, for which the Potency result was “inactive”.

In the case of `Fc1ccc(CN2CCOC[C@H]2c2ncc(-c3cccnc3)[nH]2)cc1`, the Potency result is “inactive”.

As to `NS(=O)(=O)c1ccc(F)c(C(=O)N[C@@H]2c3ccccc3C[C@@H]2O)c1`, the Potency result is “inactive”.

For `Cn1c([C@H]2CCN(C3CCOCC3)C2)nc2ccccc21`, the Potency entry is “inactive”.

For the compound `CCn1ccc(C(=O)N2CCCC(c3noc(COC)n3)C2)n1` (stereo not given), the Potency result is “inactive”.

As to `O=C(c1cccc(O)c1)N1CCNc2cnc(Nc3cccc(F)c3)nc2C1`, the Potency was 100 µM (active).

Turning to `CC(C(=O)NC1CCCCC1)[C@@H]1CC[C@@]2(C)CC[C@H](N[S+](C)(=O)[O-])[C@@H](C)[C@@H]2[C@H]1O` (stereo not given in full), the Potency entry is “inactive”.

Take `O=C(Cc1cccc(Cl)c1)N1CCC2(CN[S+](=O)([O-])c3cccnc3O2)C1` (stereo not given): the Potency result was “inactive”.

For the compound `Cc1nn(-c2ccccc2)c2c1C(C(C)C)N(C1CN(C(=O)c3ccc(Cl)nc3)C1)C2=O` (stereo not given), the Potency entry was “inactive”.

In the case of `COc1ccc(-c2[nH]ncc2CN2CCCC(C(=O)NCc3ccccc3)CCNC(=O)CC2)cc1` (stereo not given), the Potency entry is “inactive”.

For the compound `O=C(O)c1ccc2c(c1)CC(=O)N2Cc1cccc(F)c1`, the Potency entry is “inactive”.

With `C=CCNC(=O)N[C@H]1CO[C@H]2[C@@H]1OC[C@H]2OC(=O)Nc1cccc(C(C)=O)c1`, the Potency result is “inactive”.

With `Cc1nc(CCNC(=O)C2CCCN(c3nc(-c4ccccc4)nc4c3CCC4)C2)n[nH]1` (stereo not given), the Potency result was “inactive”.

Turning to `Cc1ccc(C(=O)N2CCC(C(=O)N3CCC(N4CCOCC4=O)CC3)CC2)cc1`, the Potency entry is “inactive”.

Consider `Cc1ccc(C(=O)N2CCC(c3n[nH]c(=O)n3-c3ccccc3)CC2)cc1F`, for which the Potency entry is “inactive”.

On to `COc1cccc(C(=O)N2CCC(Cc3nc(-c4cnccn4)no3)CC2)c1`, for which the Potency entry is “inactive”.

As to `Cc1ccc(C2Cn3cnc(C(=O)N4CCC(C(=O)NCCC(C)C)CC4)c3CO2)cc1` (stereo not given), the Potency result was “inactive”.

For the compound `Cc1ccccc1C(=O)N1CCN(c2nccc(Nc3ccccc3Cl)n2)CC1`, the Potency is 35.5 µM (active).

Regarding `CC1=C[C@@H](CN2CCCC2)[C@H](C(C)C)C[C@H]1Cc1nnc(-c2ccc([N+](=O)[O-])cc2)o1`, the Potency is 35.5 µM (active).

With `CCOc1ccccc1C(=O)N1Cc2cnc(Cc3ccc(OC)cc3)nc2C1`, the Potency result was “inactive”.

With `COc1ccc(-c2nc(CN3CCOC(CN)C3)c(C)o2)c2ccccc12` (stereo not given), the Potency was 31.6 µM (active).

Regarding `Cn1ncc2c(C(=O)NCc3ccc4c(c3)OCO4)cc(-c3ccc(Cl)nc3)nc21`, the Potency entry was “inactive”.

In the case of `COc1ccc(C(=O)N2CCN(Cc3ccccc3-c3ccc(C)c(Cl)c3)CC2)cc1`, the Potency entry was “inactive”.

In the case of `CCCCc1cc(C[C@H]2CNCC[C@H]2CC(=O)N2CCC(n3c(=O)[nH]c4ccccc43)CC2)no1`, the Potency entry is “inactive”.

For the compound `COc1cc(-c2ccccc2C#N)cc(OC)c1OC`, the Potency result was “inactive”.

On to `COCCc1noc(Cc2c(C)nn(-c3ccccc3)c2C)n1`, for which the Potency result was “inactive”.

`Cc1cccc(-c2cccc(NC(=O)C3CCCN(C(=O)CC(F)(F)F)C3)c2)c1` (stereo not given): the Potency is 31.6 µM (active).

Consider `O=C(NCC1CCNCC1)c1ccc(C2CCNC2)cc1` (stereo not given), for which the Potency entry was “inactive”.

Take `COc1ccc(NC(=O)N[C@@H]2C=C[C@@H](c3c(C)nn(-c4ccc(C(C)(C)C)cc4)c3C)C2)cc1`: the Potency is 31.6 µM (active).

For the compound `O=C(C1CC1)N1CCC2(CC1)C(=O)NCN2Cc1ccc(Cl)cc1`, the Potency entry is “inactive”.

With `COc1ccc(-c2cc(N3CCN(C(=O)c4ccncc4)CC3)n[nH]2)cc1`, the Potency entry is “inactive”.

As for `COCC(=O)N1CCCN(Cc2ccncc2)C(c2ccccc2)CC(=O)NCC1` (stereo not given), the Potency entry was “inactive”.

In the case of `CCN1CCCCC12Cc1ccccc1CN(S(C)(=O)=O)C2` (stereo not given), the Potency entry was “inactive”.

Consider `O=C(CCC1CCCC1)N1CCN2CCS(=O)(=O)N(C3CC3)C(=O)C2C1` (stereo not given), for which the Potency entry was “inactive”.

On to `O=C1OCCN1C1CCN(S(=O)(=O)c2ccccc2)CC1`, for which the Potency entry is “inactive”.

As for `Cn1nc(-c2nncn2CC2CC2)c2c1CCN(C(=O)CC1CCCC1)C2`, the Potency result is “inactive”.

Take `CC1=C[C@@H](CN(C)CCc2ccccn2)[C@H](C(C)C)C[C@H]1Cc1nnc(-c2ccccc2F)o1`: the Potency is 44.7 µM (active).

In the case of `COCCC1(CO)CCCN(C(=O)Cn2cc(C)c(=O)[nH]c2=O)C1` (stereo not given), the Potency entry was “inactive”.

For `O=C(CCc1ccc2c(c1)CNCCO2)NCC1CC1`, the Potency result was “inactive”.

`COc1cccc(NC(=O)c2c(OC)cc(=O)n3c2CCCC3)c1`: the Potency entry is “inactive”.

For `Cc1nn2c(c1-c1ccnn1C(C)C)N(CC1CCOCC1)CCC2`, the Potency was 44.7 µM (active).

Turning to `COc1ccc(-c2cccc(C(=O)N3CCC(NC(=O)c4ccc(C(F)(F)F)cc4)CC3)c2)nn1`, the Potency was 39.8 µM (active).

As for `CNc1nc(N2CC[C@H](N3CCN(C)CC3)[C@H](CCC(=O)O)C2)ncc1F`, the Potency entry is “inactive”.

With `COc1cc(OC)cc(C(=O)N2CCCC(n3cc(-c4nc(C(C)C)no4)nn3)C2)c1` (stereo not given), the Potency result is “inactive”.

With `CCn1cc(S(=O)(=O)N2C[C@@H](Oc3ccccc3)C[C@@H]2C(=O)N2CCOCC2)cn1`, the Potency result was “inactive”.

As to `COc1ccc(-c2nc3ccncc3[nH]2)cc1`, the Potency was 20 µM (active).

Turning to `O=C(c1ccc(Cl)cc1)N1CCCC(n2cc(-c3nc(-c4ccccc4)no3)nn2)C1` (stereo not given), the Potency is 35.5 µM (active).

For the compound `CC(C)(C)c1coc([C@@H]2COCCN2Cc2ccc(F)cc2)n1`, the Potency entry was “inactive”.

On to `COCC(=O)N1CCN(C(=O)c2cccc(-c3ccc(OC)nn3)c2)CC1`, for which the Potency entry was “inactive”.

Regarding `COc1ccccc1Nc1cnc2ccc(-c3ccc(OC)c(OC)c3)nn12`, the Potency was 11.2 µM (active).

On to `Fc1ccc(Cc2nc3nccc(-c4cc5ccccc5o4)n3n2)cc1`, for which the Potency entry was “inactive”.

As for `Cn1cc(-c2ccsc2)c2nc(CN3CCNC(=O)C3)cn2c1=O`, the Potency entry is “inactive”.

In the case of `CNC(=O)[C@@H]1C[C@@H](O)CN1C1CCN(C(=O)c2ccc(OC)c(F)c2)CC1`, the Potency result is “inactive”.

`NS(=O)(=O)c1ccc(F)c(C(=O)NCc2noc(-c3ccco3)n2)c1`: the Potency entry was “inactive”.

For `Cc1nc(-c2ccccc2OC2CN(S(=O)(=O)c3cn(C)cn3)C2)no1`, the Potency result is “inactive”.

With `COc1cccc(CN2CCC(N3C(=O)c4c(c(C)nn4-c4ccccc4)C3C3CC3)CC2)c1` (stereo not given), the Potency is 35.5 µM (active).

Turning to `CN1C[C@@H](NC(=O)COc2ccccc2)C[C@H]1c1nc(-c2ccc3c(c2)OCO3)no1`, the Potency is 100 µM (active).

Consider `CN(C)CCNC(=O)c1nc2nc(-c3ccccc3)c(-c3cccc(F)c3)cc2n1C`, for which the Potency is 50.1 µM (active).

As to `Cc1ccc(-c2noc([C@@H]3Cc4nc[nH]c4CN3Cc3cccc(C#N)c3)n2)cc1`, the Potency was 89.1 µM (active).

Consider `O=[S+]([O-])(c1ccccc1)N1CCC2(CC(c3cccnc3)=NO2)C1` (stereo not given), for which the Potency entry is “inactive”.

Consider `O=C(NCc1cccc(Cl)c1)c1ccc2nnc(Cc3ccc(Cl)cc3)n2c1`, for which the Potency is 44.7 µM (active).
